Screening results: PubChem BioAssay, National Center for Advancing Translational Sciences (NCATS)
Rows were chosen to be rich in hits. Some 10% of all compounds tested hit in one or more screens of this group.
HEK293 tox: cytotoxic compounds in HEK 293 cells; HEK 293 viability, ATP luminescence (CellTiter-Glo), 48-72 h; Potency, µM (top dose mostly 115 µM), most hits filed as inhibitors; 6.6% of 94,000 active; also: nearly all actives have a fitted effect of over 60% in size
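Viability of HEK 293 cells, plated at 250 cells/well, was judged by cellular ATP after compound treatment for 48 or 72 hr. Luminescence was imaged 10 min after CellTiter-Glo addition at room temperature.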
GPT2 inh: GPT2 alanine aminotransferase inhibition | Q8TD30 | Recombinant GPT2, coupled pyruvate oxidase/HRP Amplex Red fluorescence | Potency, µM (highest dose often 57.7 µM), actives largely listed as inhibitors | 0.25% of 100,000 active; also: nearly all actives have a fitted effect of over 60% in size
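GPT2 10ng/uL, a-KG 250uM, L-Ala 2mM, HEPES pH7.5 + 0.0001% Tween; 30 min RT. Then Amplex mix (PO/HRP/ThPP), 30 min RT dark, fluorescence. AOA 50uM used as positive control.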
FLuc inh: blocks purified firefly luciferase enzyme activity; P08659; purified P. pyralis luciferase, luminescence, biochemical; Potency, µM (top dose mostly 115 µM), usual class: inhibitors; 2.5% of 76,000 active; also: nearly all actives have a fitted effect of over 65% in size
Target sequence (P08659 whole entry, looked up): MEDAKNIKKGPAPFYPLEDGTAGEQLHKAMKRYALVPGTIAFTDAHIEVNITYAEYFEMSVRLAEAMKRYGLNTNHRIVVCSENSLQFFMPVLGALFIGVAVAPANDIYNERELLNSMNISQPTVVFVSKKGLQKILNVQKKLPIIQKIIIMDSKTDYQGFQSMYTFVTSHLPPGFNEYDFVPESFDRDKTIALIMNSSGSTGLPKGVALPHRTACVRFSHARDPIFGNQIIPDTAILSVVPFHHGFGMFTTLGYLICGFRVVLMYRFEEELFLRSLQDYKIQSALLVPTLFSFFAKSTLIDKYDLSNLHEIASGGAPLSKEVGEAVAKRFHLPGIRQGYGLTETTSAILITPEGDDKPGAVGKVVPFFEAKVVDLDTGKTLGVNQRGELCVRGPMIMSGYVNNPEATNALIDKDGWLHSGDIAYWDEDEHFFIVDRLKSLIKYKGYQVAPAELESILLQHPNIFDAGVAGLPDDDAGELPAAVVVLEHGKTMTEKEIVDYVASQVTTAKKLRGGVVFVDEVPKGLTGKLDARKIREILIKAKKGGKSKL
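Inhibitors were tested against purified firefly luciferase in a biochemical, low-substrate format (both substrates at 10uM) and luminescence measured with a CCD imager.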
NIH3T3 tox: kills NIH 3T3 cells; NIH 3T3 viability, CellTiter-Glo ATP luminescence, 48-72 h; Potency, µM (series often up to 96.7 µM), actives largely listed as inhibitors; 4.3% of 94,000 active; AID 1345082; also: nearly all actives have a fitted effect of over 55% in size
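NIH 3T3 cells at 400 cells/well received 23 nL of compound by pintool and were incubated 48 or 72 h at 37 °C. Viability was read as ATP-coupled CellTiter-Glo luminescence.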
NPR1 antag: antagonists of human natriuretic peptide receptor Npr1. 1.6% of 76,000 active. Potency, µM (doses to about 46.3 µM), hits mostly inhibitors. AID 1347048. HEK293 hNpr1 GloSensor cGMP, ANP-stimulated luminescence; calls by dose curve; also: nearly all actives have a fitted effect of over 60% in size
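Compound pre-incubated 30 min at room temperature on GloSensor-loaded HEK293 cells stably carrying hNpr1 and the pGS-40F cGMP biosensor. Stimulation uses hNppA at 0.1 nM final; luminescence is taken at baseline and 20 min post-agonist.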
A number is an active result; . = inactive; ? = inconclusive; / = no result given; ! = a repeat was not active. Unless noted, calls follow the shape of the dose curve; as a rule, active = well fitted curve in the direction sought with a large enough effect; inconclusive = small, poorly fitted or top-dose-only effect, or another doubt; inactive = no such curve, though single readings can be large; an effect the other way counts as inactive or inconclusive.

SMILES	HEK293 tox	GPT2 inh	FLuc inh	NIH3T3 tox	NPR1 antag
Cc1ccc([S+](=O)([O-])NC2CCCN(Cc3cccc(-c4ccc(C)c(Cl)c4)c3)C2)cc1 (configuration not stated)	28.2µM	.	/	?	/
CCOC(=O)C1(Cc2cccc(Cl)c2)CCCN(C(=O)c2csc(C(C)=O)c2)C1 (configuration not stated)	40µM	.	?	.	.
O=C(c1nc2cccnc2n(Cc2ccccc2)c1=O)N1CCN(c2ncccn2)CC1	.	.	/	.	/
Cc1cnc(-c2ccncc2)n1CC1CN(Cc2cccnc2)C1	.	.	/	.	/
CCn1cc(-c2ccccc2)cc1C(=O)O	.	.	.	.	.
COc1ccc(-c2ccc3ncn(C4CC4)c(=O)c3n2)cc1OC	?	.	63.1µM	39.8µM	.
CC(=O)N(C1CCOCC1)C1CCN(S(=O)(=O)c2ccc(Cl)c(C)c2)CC1	.	.	/	.	/
Cc1ccccc1C(=O)N1CCCC2(CN[S+](=O)([O-])c3cccnc3N2)C1 (configuration not stated)	?	/	/	.	/
COc1ccc(C(=O)N2CCN(CCn3nc4n(c3=O)CCCC4)CC2)cc1	.	/	/	.	/
CCN1c2cc(C(=O)Nc3cc(OC)cc(OC)c3)ccc2C(=O)N2CCCCC21 (configuration not stated)	?	.	.	.	.
O=C(CCl)N1CCC2(CC1)CC(c1cccc(C(F)(F)F)c1)=NO2	79µM	/	/	?	/
Cc1ccc(C(=O)N[C@H]2CO[C@H]3[C@@H]2OC[C@@H]3Nc2nccc(C(C)(C)C)n2)cc1	63µM	.	?	?	?
COc1ccc(-c2cc(C(=O)NCc3c(C)cc(C)[nH]c3=O)c3c(c2)N(C(C)C)CCO3)cc1OC	?	.	.	25.1µM	.
Cn1ncc2c(C(=O)N3CCN(c4ncccn4)CC3)cc(-c3ccccc3)nc21	?	?	/	.	/
CCOC(=O)C1CCN(C(=O)c2cc(-c3ccncc3)cn2Cc2ccc(C)cc2)CC1	?	.	.	?	.
O=C(NCCCc1ccccc1)c1n[nH]c2c1CN(C(=O)c1c(F)cccc1F)CC2	18µM	?	.	?	.
O=C(Cc1ccccn1)NC1CCN(C(=O)c2ccc(-c3cncnc3)cc2)CC1	.	.	/	.	/
Cc1cnc(-c2ccccc2)n1C1CCN(C(=O)Cc2cccc(F)c2)CC1	?	.	/	.	/
O=C1CO[C@H]2CCN(Cc3ccncc3Cl)CC[C@@H]2N1c1ccccc1	44.7µM	.	.	79.4µM	.
O=c1cc(-c2cccnc2)oc2c(-c3ccccc3F)nccc12	?	.	.	20µM	.
COc1ccccc1CN[C@H]1Cc2ccc(cc2)Nc2cc(ccc2OC)C[C@H](C(=O)NCc2ccccc2)N(C)C1=O	39.8µM	.	.	?	.
O=C(NCc1cccc(Cl)c1)c1nc2cccnc2n(Cc2ccccc2)c1=O	?	.	/	?	/
CCCNC(=O)c1c(C)oc2ccn(Cc3ccc(F)cc3)c(=O)c12	35.5µM	.	.	?	.
Cc1cc(-c2cc3c(cn2)CN(Cc2ccccc2F)CCN3)ccn1	71µM	.	25µM	?	.
COCC(=O)NC[C@@H]1C=C(C)[C@H](Cc2nc3ccc(F)cc3[nH]2)C[C@H]1C(C)C	?	?	.	50.1µM	.
SMILES	HEK293 tox	GPT2 inh	FLuc inh	NIH3T3 tox	NPR1 antag
CCOC(=O)C1CCCN(C(=O)c2ccc3nc(-c4ccncc4)oc3c2)C1 (configuration not stated)	45µM	.	/	?	/
CC(C)N1C[C@@H](COc2ccc(-c3ccccc3)cc2)[C@H](c2ccccc2)S1(=O)=O	?	/	/	.	/
COc1ccccc1-c1cccc(CN2CCC(NC(=O)c3ccc(F)cc3)CC2)c1	40µM	.	/	?	/
COc1ccc(CNC(=O)C2CN(C)C(=O)N2)cc1 (configuration not stated)	.	.	/	.	/
CCc1nc(-c2ccc(OC3CCN(S(=O)(=O)Cc4ccccc4)C3)cc2)no1 (configuration not stated)	45µM	.	?	?	?
O=C(NCC1CCCCC1)C1CCc2nnc(C3CCN([S+](=O)([O-])c4ccccc4Cl)CC3)n21 (configuration not stated)	?	.	/	?	/
O=C(NCc1nnc2ccc(-c3ccccc3)nn12)c1cc(F)ccc1Cl	39.8µM	.	.	?	.
COC1CN(c2cccc(F)c2)C12CCN(S(=O)(=O)c1cccs1)CC2 (configuration not stated)	18µM	.	/	?	/
O=C(C1CCCCN1Cc1ccc(-c2ccsc2)cc1)N1CCC(Cc2ccccc2)CC1 (configuration not stated)	?	.	/	35µM	/
Cc1cc(C)c(CNC(=O)c2cc(-c3cccnc3)cc3c2OCCN3C(C)C)c(=O)[nH]1	100µM	.	.	?	.
CC(C)N1C(=O)C2(CCCC2)C1C(=O)N1CCN(C2CCCCC2)CC1 (configuration not stated)	.	.	.	.	.
COc1ccccc1-c1cnc(Nc2ccc(Cl)cn2)c2c1CCO2	63.1µM	.	?	?	.
CCc1cccc2c(C(CC(=O)NCc3ccco3)c3ccc(OC)c(OC)c3)c[nH]c12 (configuration not stated)	?	.	.	?	.
COc1ccc(-c2cc(-c3cnc4[nH]ccc4c3)cn3cncc23)cc1	?	.	?	79µM	.
CC(C)NC(=O)[C@H]1CN(Cc2ccccc2)C[C@H]1C(=O)O	.	.	/	.	/
O=C(C1CC1)N1CCN(c2nccc(Nc3ccccc3F)n2)CC1	63.1µM	.	/	?	/
Cc1nc(-c2cccc(Cl)c2)n(CC(=O)NC(C)C)c(=O)c1CCO	?	.	.	.	.
Cc1ccc(C(=O)N2CCCC2C(=O)N2CCC(N3Cc4ccccc4C3=O)CC2)cc1 (configuration not stated)	?	.	/	.	/
O=C(O)c1ccc([S+](=O)([O-])N2CC(COc3ccccc3)C3(CN(c4ccccc4)C3)C2)cc1 (configuration not stated)	.	?	.	31.6µM	.
COc1ccc(S(=O)(=O)N2CCC(OCCOc3ccccc3)CC2)cc1	?	.	/	?	/
